This is a sample that favours compounds with a hit; in the whole collection about 2.5% have one here.
Apoferritin bind – binds horse apoferritin like a general anesthetic; apoferritin/1-aminoanthracene competitive binding, fluorescence; Potency, µM (series often up to 77.5 µM), most hits filed as inhibitors; hit rate 0.074% among 350,000; active means well fitted inhibition curve with a large enough effect; inconclusive means small, poorly fitted or top-dose-only effect; inactive means no such curve, though single readings can be large or run the other way; further: nearly all actives have a fitted effect of over 20% in size
Target sequence (P02791 2-175 limits assumed): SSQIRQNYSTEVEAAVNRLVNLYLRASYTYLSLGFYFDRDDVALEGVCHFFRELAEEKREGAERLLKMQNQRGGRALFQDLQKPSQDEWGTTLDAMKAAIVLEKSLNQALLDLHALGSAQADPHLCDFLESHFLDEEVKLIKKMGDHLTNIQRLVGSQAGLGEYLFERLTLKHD
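Horse-spleen apoferritin (10 uM) was mixed with 50% saturated 1-aminoanthracene in PBS, exposed to compounds for 10 min at room temperature, and read for fluorescence (ex 380 nm, em 535 nm). Competitive displacement was fitted with a four-parameter Hill equation.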
D2 PAM-1 – D2 dopamine receptor (human) potentiation. HEK293 T-REx D2, calcium flux, EC20 dopamine potentiation. P14416. AID 485347. potentiation, % at 10 µM. hit rate 0.34% among 340,000;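 active means potentiation over 3 SD above the plate norm, cut at about 30% in these data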
Target sequence (P14416 whole entry, looked up): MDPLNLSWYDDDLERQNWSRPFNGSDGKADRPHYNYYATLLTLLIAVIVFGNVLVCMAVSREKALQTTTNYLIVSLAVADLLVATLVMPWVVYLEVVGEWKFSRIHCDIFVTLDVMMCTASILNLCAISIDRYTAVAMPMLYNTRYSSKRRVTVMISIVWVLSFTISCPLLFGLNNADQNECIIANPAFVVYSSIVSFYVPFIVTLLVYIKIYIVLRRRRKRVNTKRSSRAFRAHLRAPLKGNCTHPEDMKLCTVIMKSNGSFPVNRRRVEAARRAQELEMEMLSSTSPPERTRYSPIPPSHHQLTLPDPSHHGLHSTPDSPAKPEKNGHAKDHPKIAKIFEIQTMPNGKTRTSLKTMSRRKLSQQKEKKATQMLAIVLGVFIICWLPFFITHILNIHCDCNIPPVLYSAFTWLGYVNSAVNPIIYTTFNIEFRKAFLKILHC
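Using a no-wash calcium dye in inducible, force-coupled HEK293 Trex cells expressing D2, we tracked fluorescence each second for 180 s after compound, then for 180 s after EC20 dopamine to detect augmented signalling.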
D2 ag-1 – activates the human D2 dopamine receptor; hit rate 0.084% among 360,000; activation, % (concentration not given with the values); AID 624465; DiscoveRx PathHunter D2 beta-arrestin, luminescence, 90 min; 100% = 57 uM dopamine signal; in the data active means activation above about 40%; inconclusive means between about 15% and that limit
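Agonist mode: compounds alone added to overnight-plated D2 PathHunter cells for 90 min at 37 C, with 57 uM final dopamine (EC100) defining full response. Beta-arrestin recruitment detected by chemiluminescent reagent, read after 1 h at ambient temperature.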
D2 PAM-2 – positive allosteric modulators of human D2 dopamine receptor | P14416 | DiscoveRx D2 beta-arrestin cells, luminescence, 90 min; 100% = 57 uM dopamine signal | potentiation, % (test concentration not listed) | hit rate 0.23% among 360,000 | AID 624464; in the data active means potentiation above about 50%; inconclusive means mostly about 30% to 49%
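PathHunter beta-arrestin assay in DiscoveRx D2 cells. Compounds were added with an EC20 of dopamine (50 nM final) for 90 min at 37 deg C. Luminescence was read 1 h after detection reagent, with 57 uM dopamine as the EC100 control.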
D2 ag-2 – D2 dopamine receptor (human) agonism | P14416 | activation, % at 2 µM | hit rate 0.53% among 340,000 | AID 485358 | HEK293 T-REx D2 cells, calcium flux agonist mode;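 active means activation over 3 SD above normal in the single-dose calcium agonist read, cut at about 30% in these data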
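Agonism is scored from calcium flux in a force-coupled, inducible HEK293 cell line expressing D2, read kinetically for 180 s after compound addition against dopamine controls.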
D2 antag – antagonizes the human D2 dopamine receptor; HEK293 TREx D2 cells, calcium flux, dopamine EC80; inhibition, % at 10 µM; hit rate 2% among 340,000; in the data active means inhibition above about 30%; inactive means below that, where a call was filed
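Inhibition of EC80 dopamine-driven calcium flux, recorded kinetically, defines activity here; cells are a tetracycline-induced HEK293 T-REx line expressing force-coupled D2.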
A number is an active result; i = inactive; ? = inconclusive; nt = no result shown; ! = not confirmed by another sample.

SMILES	Apoferritin bind	D2 PAM-1	D2 ag-1	D2 PAM-2	D2 ag-2	D2 antag
CC(C)(C)C(=O)n1nc(-c2ccccc2)oc1=O	i	i	i	i	i	31
O=C1CCCc2c1[nH]c1ccc(CN3CCCCC3)cc21	i	i	i	i	i	50.9
CCOC(=O)C1CCN(CC(=O)Nc2c(C(=O)OC)[nH]c3ccc(Cl)cc23)CC1	i	nt	i	i	i	i
N#CCC(=O)Nc1ccc(C(=O)OCC(=O)Nc2cccc3ccccc23)cc1	nt	nt	i	i	nt	nt
CCC(C(=O)OCC(=O)C1(O)CCC2C3CCC4=CC(=O)CCC4(C)C3C(O)CC21C)C(C)C (stereo unspecified)	nt	nt	i	56	nt	nt
CCC(Cn1nnc2ccccc2c1=O)NC(=O)Nc1ccccc1OC (stereo unspecified)	?	i	nt	nt	i	nt
Nc1nc(NCC(=O)O)nc(NC2CCCCC2)c1[N+](=O)[O-]	i	nt	i	i	nt	nt
COc1cc(/C=N/n2nnnc2Nc2ccccc2)cc(OC)c1OC	i	i	i	i	i	i
CCN(CC)S(=O)(=O)c1ccc(Cl)c(C(=O)Nc2ccc(Cl)cc2[N+](=O)[O-])c1	i	i	i	62.5	i	i
COc1ccccc1N1CCN(C(=O)C2CCN(S(=O)(=O)c3ccc4c(c3)CC(C)N4C(C)=O)CC2)CC1 (stereo unspecified)	i	i	i	i	i	i
CCn1c(CNc2ccc(Cl)cc2)nnc1SCCN1CCCCC1	i	i	i	i	i	50
COc1ccc(Nc2nc(N)nc(CSc3nnc(N)s3)n2)cc1	i	i	i	i	i	38.2
CCCCn1c(Nc2ccccc2)nc2ccccc21	i	i	i	i	i	36
O=C1OC2(c3ccccc31)c1cc(I)c(O)c(I)c1Oc1c2cc(I)c(O)c1I	i	i	nt	nt	105	53
COCc1cccc(-c2csc(C(N)c3ccc(F)c(F)c3)n2)c1 (stereo unspecified)	nt	nt	i	i	nt	nt
CN(C)c1nnnn1-c1ccccc1Oc1ncc(C(F)(F)F)cc1Cl	i	i	i	i	i	i
Cc1cc(C)nc(N/N=C/c2ccccc2)n1	i	i	i	i	i	44.5
CCn1cc2nc(SCC(=O)Nc3ccc(F)cc3F)n(Cc3ccccc3)c(=O)c2n1	i	i	i	i	i	32
O=C1N[C@@H](Cc2ccccc2)[C@@H](c2ccco2)O1	i	i	i	i	i	31.8
CCC(C)c1ccc(-c2cc(C(=O)OCC(=O)Nc3cc(C)on3)c3ccccc3n2)cc1 (stereo unspecified)	i	i	i	i	i	i
N#CC(C#N)=C1C=C2C=C(N3CCCCC3)CCC2CC1 (stereo unspecified)	i	i	?	i	132	87
O=C1CSC(=Nc2cccc(C(=O)O)c2)N1	i	i	i	i	i	i
C/C(Cc1ccccc1)=N\NC(=O)CNC(=O)c1ccc(Cl)cc1	i	i	i	i	i	i
O=C(O)CCC(=O)N1CCN(Cc2ccc3c(c2)OCO3)CC1	i	i	i	i	i	i
Cc1ccc(NC(=S)N2CCC(c3ccccc3)C2)c(Cl)c1 (stereo unspecified)	i	i	i	i	i	30
SMILES	Apoferritin bind	D2 PAM-1	D2 ag-1	D2 PAM-2	D2 ag-2	D2 antag
COc1ccc(CCC(C)N2CCC(Oc3ccc(C(=O)N4CCCC4)cc3)CC2)cc1 (stereo unspecified)	i	i	i	i	i	30.4
CN1CCN(c2nc(-c3ccccc3)ncc2S(=O)(=O)c2ccccc2)CC1	i	i	i	i	i	54
Cc1cccc(C)c1NC(=O)CN1C(=O)S/C(=C\c2cccn2C)C1=O	i	i	i	i	i	30.1
Cc1ccc(C2C3=C(CCCC3=O)Nc3c2c(C)nn3-c2ccccn2)o1 (stereo unspecified)	i	i	nt	nt	i	i
c1ccc(-c2nc(N3CCCCCC3)nc(-n3ccnc3)n2)cc1	i	i	i	i	i	i
Clc1ccc(OCCN2CCCCC2)cc1Cl	i	i	i	i	i	103
O=C(O)CC1SC(=O)N(CC(=O)c2ccccc2)C1=O (stereo unspecified)	i	i	i	i	i	i
Cc1ccccc1OCCN1CCC(Cc2ccccc2)CC1	i	i	i	i	i	46
Cn1c(CCN2CCCCC2)nc2cc(NS(=O)(=O)c3ccccc3)ccc21	i	i	i	i	i	38
O=C1Cc2ccccc2Sc2c(OCCN3CCCCC3)cccc21	i	i	i	i	i	80
CN1CCN(Cc2ccc(Sc3ccc(Cl)cc3)c([N+](=O)[O-])c2)CC1	i	i	i	i	i	i
COc1ccccc1Oc1nc([N+](=O)[O-])nn1CC(N)=O	i	nt	i	i	nt	nt
Clc1ccc(-n2nnnc2CN2CCOCC2)cc1	i	nt	i	i	nt	nt
O=C1CC(c2ccc(Cl)cc2)CC(O)=C1C=NCCN1CCNCC1 (stereo unspecified)	i	i	nt	nt	i	53
COc1ccc(C(=O)NC2CC3CCCC(C2)N3Cc2ccccc2)c(OC)c1 (stereo unspecified)	i	i	i	i	i	86
C=CCn1c(/N=C/c2ccc(N(C)C)cc2)nc2ccccc21	i	nt	i	i	nt	nt
CC(C)CCn1c(C(C)O)nc2ccccc21 (stereo unspecified)	i	i	i	i	i	i
CN(C)CCOC(=O)c1ccc(COc2ccccc2Br)o1	i	i	i	i	i	i
COCCNCCCOc1ccc(Cl)cc1Br	i	i	i	i	i	i
Cc1ccccc1-n1c(Cn2c(=O)sc3ccccc32)nnc1SCC(=O)N1CCCC1	i	i	i	i	i	i
O=C(CSc1ccccc1)NNC(=O)c1ccncc1	nt	i	i	i	i	57.1
COc1ccccc1OCCCCN1CCN(C(c2ccccc2)c2ccccc2)CC1	i	i	i	i	i	61
COc1ccc(CCN2C(=O)CSC2=Nc2ccc(C)cc2C)cc1OC	i	i	i	i	i	i
Cc1ccc(NC(=O)c2nn(C)c3c2CS(=O)(=O)c2ccccc2-3)c(Cl)c1	i	i	nt	nt	i	nt
Cc1cc([N+](=O)[O-])ccc1NC(=O)/C=C/c1cccs1	i	i	i	i	i	43.8
Cc1ccc(C(=O)OCC(=O)c2ccc(Cl)s2)s1	i	i	i	i	i	i
COc1ccc2c(c1)Sc1ccccc1N2CCN(C)C	i	nt	i	i	i	40
